In PubChem BioAssay one finds composite z-score and z-score data, which are given here for five compounds.

Active and inactive are the calls of the source. Unless noted, no rule for the calls is given here.

Test [1] is described as follows: anti-His antibody binders, primary screen, artefact control for SMM control protein annotation, biochemical, small-molecule microarray, 635 nm fluorescence (AID 1128).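 Also: score merges feature fluorescence with signal-to-noise for each printed compound spot.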 The note with it: anti-His Alexa647 antibody binding, higher = more signal.
Test [2] concerns Human papillomavirus type 1a E7 protein (residues 1-88). Nature of the test: HPV1a E7 small-molecule binders, primary screen, biochemical, small-molecule microarray, residues 1-88, 635 nm (AID 1129). Particulars: small-molecule microarray binding, fluorescence 635 nm; higher = more signal.
For test [3], the target named is Focal adhesion kinase 1 (Homo sapiens) (UniProt Q05397). In words: small-molecule microarray binders of FAK, primary screen, biochemical, 635/667 nm fluorescence, BSA, DTT (AID 1130).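 Also: composite of spot emission at 667 nm and signal to noise over triplicate slides.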 The note with it: PTK2 binding, 635 nm fluorescence, higher = more signal.
Focal adhesion kinase 1 (Homo sapiens), sequence (Q05397 whole entry, looked up): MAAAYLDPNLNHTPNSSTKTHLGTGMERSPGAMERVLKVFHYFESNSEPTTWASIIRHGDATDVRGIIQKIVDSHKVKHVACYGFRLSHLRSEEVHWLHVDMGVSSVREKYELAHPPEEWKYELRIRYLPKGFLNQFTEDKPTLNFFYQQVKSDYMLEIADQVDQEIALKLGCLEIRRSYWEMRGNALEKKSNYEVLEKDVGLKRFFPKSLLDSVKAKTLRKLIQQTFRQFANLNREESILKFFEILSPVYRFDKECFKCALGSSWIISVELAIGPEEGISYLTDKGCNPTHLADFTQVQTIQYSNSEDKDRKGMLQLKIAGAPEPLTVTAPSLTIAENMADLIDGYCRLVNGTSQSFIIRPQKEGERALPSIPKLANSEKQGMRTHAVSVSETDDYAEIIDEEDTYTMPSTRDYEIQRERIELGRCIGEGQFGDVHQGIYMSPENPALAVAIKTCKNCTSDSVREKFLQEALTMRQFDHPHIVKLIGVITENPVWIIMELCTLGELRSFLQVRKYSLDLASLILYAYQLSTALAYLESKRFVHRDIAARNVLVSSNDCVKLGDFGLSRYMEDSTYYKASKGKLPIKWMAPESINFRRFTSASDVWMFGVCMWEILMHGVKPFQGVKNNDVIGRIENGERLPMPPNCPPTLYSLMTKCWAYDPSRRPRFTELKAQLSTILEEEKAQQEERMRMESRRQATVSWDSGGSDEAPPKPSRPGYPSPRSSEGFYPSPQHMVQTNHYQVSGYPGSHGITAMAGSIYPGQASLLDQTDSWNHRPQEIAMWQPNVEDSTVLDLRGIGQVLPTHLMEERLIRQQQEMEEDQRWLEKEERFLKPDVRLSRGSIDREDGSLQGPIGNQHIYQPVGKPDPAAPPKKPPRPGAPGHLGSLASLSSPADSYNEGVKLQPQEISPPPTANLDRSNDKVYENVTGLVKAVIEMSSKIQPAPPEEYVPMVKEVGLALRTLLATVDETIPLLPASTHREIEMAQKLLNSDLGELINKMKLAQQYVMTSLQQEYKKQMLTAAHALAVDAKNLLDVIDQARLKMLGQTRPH
Test [4] has as its system Fibrinogen (Alexa647-labelled). Nature of the test: fibrinogen binders on compound microarrays, profiling panel, artefact control for SMM control-protein annotation, biochemical, small-molecule microarray, 635/667 nm fluorescence (AID 1131).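 Also: z-score merges 667 nm fluorescence with per-spot signal-to-noise over triplicate slides.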 Particulars: fibrinogen-A647 binding fluorescence, higher = more signal.
The target in test [5] is Follistatin (Homo sapiens) (UniProt P19883). Nature of the test: follistatin binders on small-molecule microarrays, primary screen, biochemical, small-molecule microarray, 635/667 nm fluorescence (AID 1132). The note with it: FST binding, 635 nm fluorescence, higher = more signal.
Follistatin (Homo sapiens), sequence (P19883 whole entry, looked up): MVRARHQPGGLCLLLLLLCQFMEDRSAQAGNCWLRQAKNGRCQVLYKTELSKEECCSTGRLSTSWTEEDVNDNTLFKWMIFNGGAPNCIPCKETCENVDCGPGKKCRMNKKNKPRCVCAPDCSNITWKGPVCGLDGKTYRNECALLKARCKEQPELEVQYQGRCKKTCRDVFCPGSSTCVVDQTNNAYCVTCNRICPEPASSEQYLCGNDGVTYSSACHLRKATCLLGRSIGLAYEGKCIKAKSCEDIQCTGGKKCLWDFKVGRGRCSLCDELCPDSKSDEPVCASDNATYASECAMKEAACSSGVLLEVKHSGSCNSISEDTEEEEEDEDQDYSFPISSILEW
Test [6] addresses Fibroblast growth factor 2 (Homo sapiens) (UniProt P09038). In words: FGF2 binders on small-molecule microarrays, primary screen, biochemical, small-molecule microarray, 635/667 nm fluorescence (AID 1133). The note with it: small-molecule microarray binding, FGF2, fluorescence 635/667; higher = more signal.
A short description of test [7]: mitochondrial membrane potential change in A549 cells, profiling panel, cell-based, JC-1 fluorescence, basal, 24 h, 100 nL (AID 1138).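 Also: A549 lung adenocarcinoma cells under basal conditions with no added stimulus; test concentration not given here.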 Particulars: higher = more signal.
The next test deals with Lefty1. In words: Lefty1 binders on small-molecule microarrays, primary screen, biochemical, small-molecule microarray, 635/667 nm fluorescence (AID 1139). The note with it: small-molecule microarray binding, fluorescence 635/667; higher = more signal.
Test [8] concerns wheat germ agglutinin (Triticum aestivum), Alexa647-labelled. In words: wheat germ agglutinin binders on compound microarrays, profiling panel, artefact control for SMM control-protein annotation, biochemical, small-molecule microarray, 635/667 nm fluorescence (AID 1140).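 Also: score merges 667 nm feature emission with signal to noise over triplicate slides.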 The note with it: WGA-A647 binding, 635 nm fluorescence, higher = more signal.
Test [9] concerns the target Luciferin 4-monooxygenase (Photinus pyralis) (UniProt P08659). Nature of the test: firefly luciferase enzyme inhibitors, primary screen, biochemical, luminescence, purified enzyme, 2006 set (AID 1141).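 Also: cell-free assay with purified firefly luciferase at 100 ng per well in PBS; test concentration not given here.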 Particulars: SteadyGlo luminescence, 30 min, higher = more signal, called active from +8 up or from −8 down.
For test [10], the system named is Wnt5a (protein binding on small-molecule microarray). In words: Wnt5a binders on small-molecule microarray, primary screen, biophysical, 635/667 nm fluorescence (AID 1142).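 Also: fluorescence read at 667 nm with signal to noise per printed feature.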 Particulars: 635 nm fluorescence, higher = more signal.
The nature of test [11]: cell viability in Huh7 cells, primary screen, cytotoxicity control for HCV replication inhibitor project, CellTiter-Glo luminescence, basal, 48 h (AID 1143).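 Also: Huh7 hepatoma cells carrying a hepatitis C replication reporter with no stimulus; test concentration not given here.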 The note with it: Huh7 HCV replicon, higher = more signal, called active from +8 up or from −8 down. (In ATP-based viability assays light output follows the ATP content of the culture.)
A short description of test [12]: P. aeruginosa biofilm formation inhibitors, primary screen, PAO1 strain, BacTiter-Glo luminescence, LB-PBS (AID 1144). The note with it: 12 h, higher = more signal.
Test [13] can be described thus: CREB reporter modulators without forskolin, primary screen, cell-based, PC12, CRE-LacZ reporter, unstimulated (AID 1145). Particulars: no forskolin, luminescence, 4.5 h, higher = more signal, called active from +8 up or from −8 down.
Test [14] is described as follows: CREB reporter modulators under forskolin, primary screen, cell-based, PC12, CRE-LacZ reporter, forskolin-stimulated (AID 1146).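 Also: PC12 cells with 6xCRE LacZ reporter stimulated by forskolin 10 µM; beta-galactosidase reporter signal reflecting CREB driven transcription.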 Particulars: luminescence, 4.5 h, higher = more signal, called active from +8 up or from −8 down.
Test [15] deals with Streptavidin (Streptomyces avidinii) (UniProt P22629). Nature of the test: streptavidin binders on small-molecule microarray, primary screen, artefact control for SMM compound annotation, biophysical, 635/667 nm fluorescence (AID 1147).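 Also: signal reflects streptavidin binding to arrayed compounds as a control protein.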 Particulars: streptavidin binding, higher = more signal.
Streptavidin (Streptomyces avidinii), sequence (P22629 whole entry, looked up): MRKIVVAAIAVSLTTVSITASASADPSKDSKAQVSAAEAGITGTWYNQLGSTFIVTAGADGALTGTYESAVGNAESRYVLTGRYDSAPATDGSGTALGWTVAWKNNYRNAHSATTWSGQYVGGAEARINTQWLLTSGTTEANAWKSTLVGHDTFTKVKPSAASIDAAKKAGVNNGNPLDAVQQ
Test [16] in a line: small-molecule binders of probe aInhba, primary screen, biochemical, small-molecule microarray, 635/667 nm fluorescence (AID 1148).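 Also: score merges 667nm spot fluorescence with signal-to-noise for antibody binding to printed compounds.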 Particulars: higher = more signal.
For test [17], the target named is Torsin-1A (Homo sapiens) (UniProt O14656). Nature of the test: torsin A binders from cell lysate, primary screen, small-molecule microarray, wild-type, 635/667 nm (AID 1149). Particulars: COS7 hTOR1A-WT lysate, 635 nm fluorescence, higher = more signal.
Torsin-1A (Homo sapiens), sequence (O14656 whole entry, looked up): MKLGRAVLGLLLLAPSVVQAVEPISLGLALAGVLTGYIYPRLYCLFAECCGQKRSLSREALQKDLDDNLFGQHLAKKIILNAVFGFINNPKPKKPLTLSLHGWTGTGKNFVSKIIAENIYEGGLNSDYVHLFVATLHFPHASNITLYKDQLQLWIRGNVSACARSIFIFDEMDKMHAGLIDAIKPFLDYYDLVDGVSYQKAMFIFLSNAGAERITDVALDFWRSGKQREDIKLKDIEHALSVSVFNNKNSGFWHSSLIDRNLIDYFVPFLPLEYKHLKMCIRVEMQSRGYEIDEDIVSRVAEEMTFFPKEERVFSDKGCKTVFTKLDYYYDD
The target is the same in test [18]. In words: small-molecule binders of mutant TOR1A in lysate, primary screen, cell lysate, small-molecule microarray, COS7 lysate, 635/667 nm fluorescence (AID 1150).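 Also: score pools 667 nm emission and signal to noise measuring lysate protein binding.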 Particulars: COS7 hTOR1A mutant lysate, 635 nm fluorescence, higher = more signal.
The test system of test [19] is Sonic hedgehog protein (Shh). In words: small-molecule binders of Shh protein, primary screen, biochemical, small-molecule microarray, 635/667 nm fluorescence (AID 1151).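 Also: Shh protein binding to compounds spotted on small-molecule microarray slides; score combines spot fluorescence intensity with signal-to-noise across triplicate slides.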 Particulars: small-molecule microarray binding, 635 nm fluorescence; higher = more signal.

Fibroblast growth factor 2 (Homo sapiens), sequence (P09038 whole entry, looked up): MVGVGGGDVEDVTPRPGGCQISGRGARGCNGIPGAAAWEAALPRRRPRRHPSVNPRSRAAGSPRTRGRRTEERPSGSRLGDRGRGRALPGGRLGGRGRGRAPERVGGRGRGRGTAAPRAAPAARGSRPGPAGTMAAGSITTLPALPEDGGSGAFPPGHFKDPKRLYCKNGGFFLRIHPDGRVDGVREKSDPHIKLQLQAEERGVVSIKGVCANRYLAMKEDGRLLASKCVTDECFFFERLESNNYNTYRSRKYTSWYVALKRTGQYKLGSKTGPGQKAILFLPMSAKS
Luciferin 4-monooxygenase (Photinus pyralis), sequence (P08659 whole entry, looked up): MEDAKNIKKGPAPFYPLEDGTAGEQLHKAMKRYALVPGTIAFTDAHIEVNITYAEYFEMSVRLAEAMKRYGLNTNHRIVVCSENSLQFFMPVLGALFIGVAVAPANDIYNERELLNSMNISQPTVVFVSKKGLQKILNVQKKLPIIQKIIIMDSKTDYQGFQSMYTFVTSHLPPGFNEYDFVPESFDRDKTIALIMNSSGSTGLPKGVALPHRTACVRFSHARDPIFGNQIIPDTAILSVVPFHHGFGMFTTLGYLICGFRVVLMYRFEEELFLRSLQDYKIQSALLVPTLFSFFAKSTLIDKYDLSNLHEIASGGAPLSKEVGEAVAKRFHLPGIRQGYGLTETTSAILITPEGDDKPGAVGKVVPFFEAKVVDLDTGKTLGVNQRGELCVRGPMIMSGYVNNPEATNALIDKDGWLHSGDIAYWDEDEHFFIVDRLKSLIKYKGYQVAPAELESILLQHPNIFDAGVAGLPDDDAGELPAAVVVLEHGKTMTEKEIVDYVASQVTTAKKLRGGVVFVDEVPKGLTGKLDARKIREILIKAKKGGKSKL

Regarding `CCCC[C@H]1OB(O)C[C@H]2C1=C(C)C[C@H]1C(=O)C=CC(=O)[C@H]12`, the composite z-score in test [1] was 0.306; in test [2] it was 0.615; in test [3], -0.244; in test [4] it was 0.483; in [5] it was 0.828; in test [6] it was 0.642. Besides, the composite z-score in the test on Lefty1 was 1.16; in test [8], -0.0126; in [10] it was -0.0289; in test [15] it was 0.146; in test [16], -0.0292; in the test with Torsin-1A (Homo sapiens) [17], 0.935. Besides, the composite z-score with Torsin-1A (Homo sapiens) [18] is 0.527; in [19] it was 1.71. Moreover, the z-score was -0.353 in test [7]; -2.94 (inactive) in test [9]; -1.52 (inactive) in test [11]; 0.244 (inactive) in [12]; 19.6 (active) in test [13]; 14.8 (active) in test [14].

Regarding `COc1ccccc1CN1C(=O)c2ccccc2[C@](Cc2ccccc2I)(C(=O)NCCCN(C)C)[C@@H]1c1ccc(CO)cc1`, the composite z-score in test [1] worked out at 0.237; in [2], 1.21; in [3], 0.904; in test [4] it was 0.944; in test [5], 0.489; in test [6], 0.141. The composite z-score is 0.0523 with Lefty1; 0.0618 in test [8]; 0.168 in test [10]; 0.956 in [15]; -0.187 in test [16]; -0.26 in the test with Torsin-1A (Homo sapiens) [17]. Further, the results for the composite z-score (with Torsin-1A (Homo sapiens) [18]; in [19]) were 0.409 and 0.814, respectively. Moreover, the z-score in test [7] was -2.4; in test [9] it was -0.644 (inactive); in [11] it was -5.84 (inactive); in [12], 0.777 (inactive); in [13], 3.31 (inactive); in test [14], 5.18 (inactive).

With `C=CCNC(=O)[C@H]1[C@@H]2C(=O)O[C@@H](c3ccccc3)[C@@H](c3ccccc3)N2[C@@H](c2ccccc2OCCO)[C@]12C(=O)N(C(=O)OCCOC)c1ccccc12`, the composite z-score in test [1] was found to be 1.23; in test [2], 1.22; in test [3], 0.706; in test [4], 0.887; in [5], 0.465; in test [6], 0.849. Also, the composite z-score with Lefty1 was 0.583; in test [8], 1.07; in test [10] it was 0.307; in [15] it was 0.618; in [16], -0.358; in the test with Torsin-1A (Homo sapiens) [17], -0.025. In addition, the composite z-score in the test with Torsin-1A (Homo sapiens) [18] turned out to be 0.664; in [19] it was 1.14. The z-score was -0.276 in test [7]; 0.206 (inactive) in [9]; -4.39 (inactive) in test [11]; 0.369 (inactive) in test [12]; -0.195 (inactive) in test [13]; 6.34 (inactive) in [14].

Regarding `C=CC[C@]1(C(=O)N(C)C)COC(c2ccc(OCCCO)cc2)=N1`, the composite z-score was 3.41 in test [1]; 1.09 in test [2]; 0.268 in [3]; -0.744 in [4]; 0.517 in test [5]; 0.982 in test [6]. Further, the composite z-score with Lefty1 was -0.26; in test [8], 0.615; in test [10], 1.07; in test [15], 2.12; in test [16], 0.3; in the test with Torsin-1A (Homo sapiens) [17], 0.577. The figures for the composite z-score (with Torsin-1A (Homo sapiens) [18]; in test [19]) were 1.85 and -0.174, respectively. The z-score in test [7] is -0.392; in test [9] it was -2.7 (inactive); in test [11], -1.88 (inactive); in test [12] it was -1.15 (inactive); in [13], 2.5 (inactive); in [14], -1.45 (inactive).

For `NC(=O)N1C(=O)C2C(C1=O)C1C=C(CCCO)C2C(c2ccc(CN3CCCC3)cc2)N1Cc1cccc(OC(F)(F)F)c1` (stereo not given), the composite z-score in [1] turned out to be 0.22; in test [2] it was 0.429; in test [3], 0.102; in test [4], 0.33; in test [5], 1.05; in test [6], 0.532. For the same compound, the composite z-score is 1.38 in the test with Lefty1; 0.0168 in test [8]; 0.232 in test [10]; -0.157 in [15]; -0.0736 in test [16]; 0.094 with Torsin-1A (Homo sapiens) [17]. The composite z-score with Torsin-1A (Homo sapiens) [18] was determined as 0.462; in [19] it was 1.86. For the same compound, the z-score in test [7] is 1.39; in [9], -0.84 (inactive); in test [11], -0.596 (inactive); in test [12] it was 0.963 (inactive); in [13], 0.494 (inactive); in test [14], -0.679 (inactive).
